# Inconclusive results are not listed. Entries that show only a call come without a potency. Unmarked numbers belong to inactive results. Active and inactive are the calls of the source. The call rests on the fitted dose curve; in most records, active means well fitted curve in the direction sought with a large enough effect; inconclusive means small, poorly fitted or top-dose-only effect, or another doubt; inactive means no such curve, though single readings can be large; an effect the other way counts as inactive or inconclusive. Square brackets hold non-standard residues; d marks the D form. Peptide text beside a SMILES is read from it. ξ: configuration not given here. ξLac(3-iPr) = CC(C)CC(O)C(=O)O; NMeV = CN[CH](C(=O)O)C(C)C; βAla = NCCC(=O)O
# Tests used:
# [1] = target: Cellular tumor antigen p53 (Homo sapiens) (UniProt P04637); assay: Primary qHTS for small molecule compounds that upregulate eGFP-tagged delta133p53alpha (in N-terminal) cells. (AID 2060322); conditions: NCI-H358 eGFP-delta133p53alpha fluorescence, 24 h; activation: stronger effect = higher value; further: nearly all actives have a fitted effect of over 75% in size; further: potency means the concentration at half of the fitted maximal effect;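 on activation: cells pre-induced with doxycycline then dosed without doxycycline; series mostly up to about 56 µM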
# Summary of the method: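 NCI-H358 cells pre-induced 24 h with 10 ng/ml doxycycline for eGFP-delta133p53alpha, plated dox-free and exposed 24 h at 37C to titrated compounds. Fixed, Hoechst-stained; gated GFP peak intensity by laser scanning cytometry, normalized to DMSO (0%) and 57.5 uM 5-azacytidine (100%).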
# [2] = target: Aldehyde dehydrogenase, mitochondrial (Homo sapiens) (UniProt P05091); assay: qHTS for Inhibitors of the Aldehyde Dehydrogenase Family (ALDH2) Primary screen (AID 2061308); further: nearly all actives have a fitted effect of over 55% in size
# [3] = target: Retinaldehyde dehydrogenase 3 (Homo sapiens) (UniProt P47895); assay: qHTS for Inhibitors of the Aldehyde Dehydrogenase Family (ALDH1A3) Primary screen (AID 2061315)
# Cellular tumor antigen p53 (Homo sapiens), sequence (P04637 whole entry, looked up): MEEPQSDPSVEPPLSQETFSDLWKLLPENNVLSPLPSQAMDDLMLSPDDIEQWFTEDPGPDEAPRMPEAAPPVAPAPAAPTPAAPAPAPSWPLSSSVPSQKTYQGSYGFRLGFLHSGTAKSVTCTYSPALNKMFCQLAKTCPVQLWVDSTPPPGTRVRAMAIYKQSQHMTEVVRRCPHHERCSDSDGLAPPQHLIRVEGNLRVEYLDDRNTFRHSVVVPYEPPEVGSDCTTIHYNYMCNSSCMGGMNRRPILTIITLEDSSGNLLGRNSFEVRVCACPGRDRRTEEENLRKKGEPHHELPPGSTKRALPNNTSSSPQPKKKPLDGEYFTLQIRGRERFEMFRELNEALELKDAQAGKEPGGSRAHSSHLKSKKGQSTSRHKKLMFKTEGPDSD
SMILES,activation [1],Potency [2],Potency [3],Potency [1],"activity change, negative = inhibition [2]","activity change, negative = inhibition [3]"
CC1(C)CC[C@]2(C(=O)O)CC[C@]3(C)C(=CCC4[C@@]5(C)C[C@@H](O)[C@H](O)C(C)(C)C5CC[C@]43C)[C@@H]2[C@@H]1O (stereo partly drawn),-0.893%,inactive,inactive,,,
OCC1=C[C@@H](O)[C@@H]2C=CO[C@@H](O[C@@H]3O[C@H](CO)[C@@H](O)[C@H](O)[C@H]3O)[C@H]12,-32.8%,inactive,inactive,,,
CC(=O)OCC1(O)CCC2C(COC3OC(CO)C(O)C(O)C3OC(=O)/C=C/c3ccc(O)cc3)=COC(OC(=O)CC(C)C)C21 (stereo not drawn),11.5%,inactive,inactive,,,
COC(=O)C1=COC(O[C@@H]2O[C@H](CO)[C@@H](O)[C@H](O)[C@H]2O)[C@H]2[C@@H]1[C@H](OC(=O)CCc1ccc(O)cc1)C[C@]2(C)O (stereo partly drawn),21.4%,inactive,inactive,,,
Nc1ncnc2c([C@@H]3N[C@H](CO)[C@@H](O)[C@H]3O)c[nH]c12,-8.93%,inactive,inactive,,,
CC1CCC2(OC1)OC1CC3C4CC=C5CC(O)CC(O[C@@H]6OC[C@@H](O)[C@H](O)[C@H]6O)C5(C)C4CCC3(C)C1(O)C2C (stereo partly drawn),16.8%,inactive,inactive,,,
O=c1c2cccnc2n(-c2cccc([N+](=O)[O-])c2)c(=O)n1Cc1ccncc1,-20%,inactive,inactive,,,
C[C@H]1CC[C@@]2(OC1)O[C@H]1CC3C4CC=C5C[C@H](O)C[C@@H](O[C@@H]6O[C@@H](C)[C@H](O)[C@@H](O)[C@H]6O[C@@H]6O[C@@H](C)[C@H](O)[C@@H](O)[C@H]6O)[C@]5(C)C4CC[C@]3(C)[C@H]1[C@@H]2C (stereo partly drawn),-13.7%,inactive,inactive,,,
O=C(/C=C/c1ccc(O)cc1)OC[C@H]1O[C@@H](OC(=O)/C=C/c2ccccc2)[C@H](O)[C@@H](O)[C@@H]1O,-1.53%,inactive,inactive,,,
CC(C)=CCCC1(C)/C=C/C(OC(=O)C=C(C)C)C(C)(O)/C=C/C(=O)/C(CO)=C\C1 (stereo not drawn),,inactive,inactive,10.4 µM (active),,
CC1OC(OC2C(C)OC(OC3C(OC(=O)C45CCC(C)(C)CC4C4=CCC6C7(C)CCC(OC8OC(C(=O)O)C(O)C(O)C8OC8OC(CO)C(O)C(OC9OC(C)C(O)C(O)C9O)C8O)C(C)(CO)C7CCC6(C)C4(C)CC5)OC(CO)C(O)C3O)C(O)C2O)C(O)C(O)C1O (stereo not drawn),13.4%,,,,-1.8% [at 11.2 µM],-5.04% [at 11.2 µM]
CC1(C)CC[C@]2(C(=O)O)[C@H](O)C[C@]3(C)C(=CCC4[C@@]5(C)CC[C@H](O[C@@H]6O[C@H](CO[C@@H]7OC[C@H](O)[C@H](O)[C@H]7O[C@@H]7OC[C@@H](O)[C@H](O)[C@H]7O)[C@@H](O)[C@H](O)[C@H]6O[C@@H]6O[C@H](CO)[C@@H](O)[C@H](O)[C@H]6O)C(C)(C)C5CC[C@]43C)[C@@H]2C1 (stereo partly drawn),-17.6%,inactive,inactive,,,
CC(=O)NC[C@H]1CN(c2ccc(N3CCN(C(=O)CO)CC3)c(F)c2)C(=O)O1,11.6%,inactive,inactive,,,
C[C@@H]1O[C@@H](OC[C@H]2O[C@@H](OCCc3ccccc3)[C@H](O)[C@@H](O)[C@@H]2O)[C@H](O)[C@H](O)[C@H]1O,-8.4%,inactive,inactive,,,
CC(C)CC1OC(=O)C2CCCN2C(=O)CCNC(=O)C(Cc2ccccc2)NC(=O)C(C(C)C)N(C)C(=O)C(C(C)C)N(C)C1=O (stereo not drawn) (cyclo([ξLac(3-iPr)][NMeV][NMeV]F[βAla]P); configuration not given here),-23.7%,inactive,inactive,,,
COc1cc(C(=O)NC2CCN(C)CC2)ccc1Nc1ncc2c(n1)N(C1CCCC1)CC(F)(F)C(=O)N2C,29.5%,inactive,inactive,,,
CC(C)CCC(=O)CC1c2ccccc2C(=O)N1c1ccc2ccc(Cl)nc2n1 (stereo not drawn),0.477%,inactive,inactive,,,
CC1NC(=O)C(Cc2c[nH]c3ccccc23)NC1=O (stereo not drawn),-13.7%,inactive,inactive,,,
Cc1noc(-c2ccc(-c3ccc(CC(=O)O)cc3)cc2)c1NC(=O)O[C@H](C)c1ccccc1,-1.79%,inactive,inactive,,,
C/C=C/C=C/[C@@H]1O[C@](O)([C@H](CC)C(=O)NC/C=C/C=C(\C)[C@@H](OC)[C@@H](C)[C@@H]2O[C@H](/C=C/C=C/C=C(\C)C(=O)c3c(O)ccn(C)c3=O)[C@H](O)[C@@H]2O)[C@H](O)[C@H](O)C1(C)C,4.58%,inactive,inactive,,,
Cc1ccc2c(c1)c1c(n2CCc2ccc(C)nc2)CCN(C)C1,14.3%,inactive,inactive,,,
CC1=CC(=O)OC(C)(CC(C)(O)C(=O)O)C1 (stereo not drawn),-15.3%,inactive,inactive,,,
CC(=O)O[C@@H]1c2c(C)coc2C(=O)[C@@]23O[C@@H]2CC[C@H](C)[C@@]13C,-2.68%,inactive,inactive,,,

SMILES,activation [1],Potency [2],Potency [3],Potency [1],"activity change, negative = inhibition [2]","activity change, negative = inhibition [3]"
CC(=O)OCC1=CCC2C(C)(C)CCCC2(C)C12CCC(C)(CC(=O)O)O2 (stereo not drawn),25.9%,inactive,inactive,,,
Cc1ccc(F)cc1S(=O)(=O)N[C@@H]1CCN(Cc2ccc(OC(C)C)cc2)C1,-2.39%,inactive,inactive,,,
C/C=C/C=C/C=C/C(=O)O[C@@H]1[C@@H](OC)C2=C(C(=O)N(C(CCC(=O)O)C(=O)O)C2)[C@@]2(C)CCCC(C)(C)[C@H]12 (stereo partly drawn),-27.5%,inactive,inactive,,,
COC(=O)CCC(=O)OC[C@]1(C)CCC[C@@]2(C)C3CC[C@]4(C)C=CC3(CCC12)C4 (stereo partly drawn),-8.4%,inactive,inactive,,,
CC(=O)NCc1cccc(OC[C@@H](O)CNCCc2ccc(NS(=O)(=O)c3ccccc3)cc2)c1,8.93%,inactive,inactive,,,
CC1CCC2(C=O)C(CO)=CCCC2C1(C)CC(=O)O (stereo not drawn),-0.763%,inactive,inactive,,,
COc1cc(CCO)ccc1O[C@@H]1O[C@H](CO)[C@@H](O)[C@H](O)[C@H]1O,5.36%,inactive,inactive,,,
CCC/C=C/C(=O)O[C@H]1CC(C)(C)CC2[C@]13[C@H](O)O[C@@]21CCC2[C@@]4(C)CC[C@H](O[C@@H]5O[C@H](C(=O)O)[C@@H](O)[C@H](O[C@@H]6O[C@H](CO)[C@H](O)[C@H](O)[C@H]6O[C@@H]6O[C@@H](C)[C@H](O)[C@@H](O)[C@H]6O[C@@H]6OC[C@](O)(CO)[C@H]6O)[C@H]5O[C@@H]5O[C@H](CO)[C@H](O)[C@H](O)[C@H]5O)C(C)(C)C4CC[C@@]2(C)[C@]1(C)C[C@H]3OC(C)=O (stereo partly drawn),-4.58%,,,,3.01% [at 11.2 µM],13.9% [at 11.2 µM]
CCC(C)/C=C(C)/C=C/C1=CC2=CC(=O)C3(C)OC(C)(O)C(C(=O)OC)C3C2=CO1 (stereo not drawn),,inactive,inactive,13.1 µM (active),,
CCOC(=O)CCNc1cc(N2CCc3ccccc3CC2)nc(-c2cccnc2)n1,7%,inactive,inactive,,,
O=C(c1ccc(Cl)cc1)N1CCN(c2ccnc3cc(Cl)ccc23)CC1,-3%,inactive,inactive,,,
Cc1cc(NC(=O)c2cccc(NC(=O)/C=C/CN(C)C)c2)ccc1Nc1nccc(-c2cccnc2)n1,,inactive,inactive,26.9 µM (active),,
O=C(O)/C=C/c1ccc(-c2ccc(O)c(C34CC5CC(CC(C5)C3)C4)c2)cc1,,inactive,inactive,26.9 µM (active),,
COC(=O)C1C(c2ccc(O)cc2)C(C(=O)OC)C1c1ccc(O)cc1 (stereo not drawn),-16.1%,inactive,inactive,,,
CC(/C=C/C1(O)C(C)(C)CC(O)CC1(C)O)OC1OC(CO)C(O)C(O)C1O (stereo not drawn),-5.34%,inactive,inactive,,,
CO[C@@H]1CC[C@H](OC[C@]2(COC(=O)c3ccc(C)[nH]3)[C@H](OC(C)=O)CC[C@@]3(C)[C@@H]4CC=C(C)[C@@H](C5=C(O)C(=O)OC5O)[C@]4(C)CC[C@@H]32)O[C@H]1C (stereo partly drawn),0%,inactive,inactive,,,
CC(=O)O[C@@H]1C[C@@]23C[C@@]24CC[C@H](O[C@@H]2OC[C@H](O)[C@H](O)[C@H]2O)C(C)(C)[C@@H]4CC[C@H]3[C@]2(C)[C@@H](O)C34O[C@H](C[C@@H](C)[C@@H]3[C@@]12C)[C@@H](C(C)(C)O)O4,,inactive,inactive,3.79 µM (active),,
COC(=O)C[C@H]1[C@]2(C)C3=C(C)[C@H](c4ccoc4)C[C@H]3O[C@@H]2[C@H](O)C2[C@](C)(C(=O)OC)C=CC(=O)[C@@]21C (stereo partly drawn),2.29%,inactive,inactive,,,
C=C1/C(=C/C=C2\CCC[C@]3(C)[C@@H]([C@H](C)CC[C@@H](O)C(C)(C)O)CC[C@@H]23)C[C@@H](O)C[C@@H]1O,10.3%,inactive,inactive,,,
CC(C)(O)c1ccc2c(c1)C(=O)CC1[C@](C)(CO)CCC[C@]21C (stereo partly drawn),26.8%,inactive,inactive,,,
COc1ccc(C2Oc3c(OC)cc(CCCO)cc3C2COC2OC(CO)C(O)C(O)C2O)cc1OC (stereo not drawn),-3.82%,inactive,inactive,,,
CCN1C(=O)c2ccccc2C1Nc1ccc(OCCN2CCCCC2)cc1 (stereo not drawn),-18.4%,inactive,inactive,,,
C=C(C)[C@@H](C)[C@H]1O[C@]23C[C@]4(CO2)C(CCC2[C@@]5(C)CC[C@H](O[C@@H]6OC[C@H](O)[C@H](O[C@@H]7O[C@H](CO)[C@@H](O)[C@H](O)[C@H]7O)[C@H]6O[C@@H]6O[C@@H](CO)[C@H](O)[C@H]6O)C(C)(C)C5CC[C@]24C)C3[C@@](C)(O)[C@@H]1OC(C)=O (stereo partly drawn),-7.63%,inactive,inactive,,,
